ABHD5 PLIN5 PPI: ABHD5-PLIN5 protein interaction inhibition | Split G. princeps luciferase complementation, luminescence, 4 h | AID 602281 | inhibition, % at 4 µM | Q00G26+Q8WTS1 | actives 0.78% (n = 360,000);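 active = inhibition above the mean inhibition across every tested compound plus 3 SD, cut at about 22% in these data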;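 also: 0% = DMSO only wells and the 100% control is not disclosed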
DAGLB inhibitor: diacylglycerol lipase beta (human) inhibition. Q8NCG7. HEK293T DAGLB membrane lysate, EnzChek fluorogenic substrate. inhibition, % at 5.17 µM. actives 0.059% (n = 340,000). AID 504411; in the data active = inhibition above about 34%;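 also: 0% = enzyme with vehicle and 100% = wells lacking enzyme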
sPLA2-III inh: Blocks human group III sPLA2 activity; Q9NZ20; QFRET BODIPY PC-A2 liposome hydrolysis, fluorescence; inhibition, % at 12.2 µM; actives 0.56% (n = 370,000); AID 743126;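 active = inhibition above mean plus 3 SD of compounds lying within the high and low control bounds, cut at about 19% in these data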;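 also: 0% = median of test compound wells and 100% = no enzyme DMSO wells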
Target sequence (Q9NZ20 whole entry, looked up): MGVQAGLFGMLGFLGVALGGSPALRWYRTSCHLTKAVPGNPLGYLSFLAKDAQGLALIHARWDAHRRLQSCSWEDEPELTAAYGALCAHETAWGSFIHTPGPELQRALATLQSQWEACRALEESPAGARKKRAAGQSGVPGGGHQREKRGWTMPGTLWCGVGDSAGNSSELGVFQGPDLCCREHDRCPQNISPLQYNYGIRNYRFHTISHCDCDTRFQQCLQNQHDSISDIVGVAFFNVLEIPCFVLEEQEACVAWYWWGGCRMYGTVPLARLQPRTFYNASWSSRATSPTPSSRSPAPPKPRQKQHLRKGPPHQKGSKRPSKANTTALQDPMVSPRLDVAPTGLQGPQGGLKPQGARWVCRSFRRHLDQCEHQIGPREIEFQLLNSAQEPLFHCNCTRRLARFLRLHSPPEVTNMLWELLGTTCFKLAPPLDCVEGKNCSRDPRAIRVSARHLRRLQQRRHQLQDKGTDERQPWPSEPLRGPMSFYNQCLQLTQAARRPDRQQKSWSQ
Myeloid diff 2: promotes myeloid progenitor differentiation. calls only at 10 µM. ER-HoxA9 myeloid progenitors, lysozyme-GFP differentiation, flow cytometry. actives 1% (n = 360,000);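 active = normalized GFP-positive differentiation at or above the plate's own cutoff, the solvent-only control mean plus 3 SD; inconclusive = no clear call, values can overlap the other calls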;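 also: cells exposed to compound for four days before flow analysis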
Rtt109 HAT inh: inhibitors of Candida albicans Rtt109/Vps75 histone acetyltransferase. inhibition, % at 34.9 µM. Q5AAJ8. purified Rtt109/Vps75, ThioGlo CoA-SH fluorescence, 4 h. AID 540336. actives 0.16% (n = 330,000);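 active = inhibition of at least 50% in every replicate; inconclusive = best replicate reaches 50% inhibition but some replicates fall short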
Cardio protect: myocardial damage modulation in H9c2 cells. AID 588492. H9c2 cardiomyocytes, H2O2 injury protection, ATPLite, 2 h. actives 0.63% (n = 360,000). protection from H2O2 cell death, % at 20 µM;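 active = compounds giving at least 50% protection of heart cells from peroxide-induced death in the single-dose screen, raw or plate-pattern-corrected value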;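 also: 0% = DMSO wells with peroxide and 100% = DMSO wells without peroxide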
hGIII sPLA2 conf: human GIII-sPLA2 inhibition, confirmation | shares compounds with sPLA2-III inh | recombinant hGIII-sPLA2, BODIPY PC-A2 QFRET fluorescence | inhibition, % at 12.2 µM | actives 34% (n = 2,000);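 active = mean inhibition across triplicates above the hit cutoff set in the earlier primary screen, cut at about 19% in these data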;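 also: 0% = enzyme with DMSO and 100% = DMSO wells lacking enzyme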
BODIPY interf: optically interferes with 535nm fluorescence in sPLA2 counter-screen; shares compounds with sPLA2-III inh; AID 743282; BODIPY FL product fluorescence interference, QFRET; inhibition, % at 12.2 µM; actives 8.5% (n = 2,000);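 active = average inhibition above the solvent-only control mean plus 3 SD, cut at about 6% in these data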;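 also: 0% = DMSO with substrate plus product and 100% = DMSO with substrate alone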
BODIPY interf DR: interferes with 535nm fluorescence in dose response counter-screen; shares compounds with sPLA2-III inh; BODIPY FL product fluorescence interference, cell-free; IC50, µM; 240 tested, under 10 active;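 active = IC50 at or below 10 µM; inactive = IC50 above 10 µM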
* = called active by the depositor; i = inactive; u = inconclusive; x = not tested or not shown; + = active, no number; ! = not active in a repeat. Compounds with a hit are over-represented: about 2.9% of the library has one in this group of screens.

SMILES | ABHD5 PLIN5 PPI | DAGLB inhibitor | sPLA2-III inh | Myeloid diff 2 | Rtt109 HAT inh | Cardio protect | hGIII sPLA2 conf | BODIPY interf | others
CN(C)c1ccc(C=c2c3ccccc3n3c2cc(-c2ccccc2)[n+]3C)cc1 | 18 | 22 | 31* | u | 2 | -20 | 56* | -26 | BODIPY interf DR=>122
CC(C1CC2CCC1C2)N1CC(O)=C(c2nc3ccccc3[nH]2)C1=N (stereo unspecified) | 3 | 0 | 28* | + | 47 | -5 | 21* | -4
Oc1ccccc1C=Nc1cccc2ccccc12 | 2 | 1 | 9 | i | -6 | -4 | x | x
COc1ccc2oc(C(=O)Nc3nc(-c4ccccn4)cs3)c(C)c2c1 | 3 | -6 | 22* | i | -11 | 20 | 25* | -1
N#CC(C#N)c1ccnc2ccccc12 | 1 | -2 | 19* | i | x | -4 | 7 | -2
CCOc1ccc(NC(=O)c2c(OC)cccc2OC)cc1 | -3 | 1 | -4 | i | 5 | -4 | x | x
S=C1NC2(CCCCC2)Cc2ccccc21 | -5 | -1 | 21* | i | 51* | -3 | 14 | -2
COC(=O)c1ccccc1NC(=O)c1ccc(NC(=O)C2CCCO2)cc1 (stereo unspecified) | 10 | -2 | -2 | i | -5 | 7 | x | x
COc1ccc(C(=O)N/N=C/c2sc(N3CCOCC3)nc2-c2ccccc2)cc1OC | 4 | -5 | 0 | i | -6 | 21 | x | x
COC(=O)c1[nH]nc2c1C(=O)N(Cc1ccccc1)C2=O | -2 | 1 | 7 | i | 0 | -7 | x | x
CC[n+]1ccccc1/C=C/c1ccc(N(C)C)cc1 | 5 | -3 | -1 | u | 19 | -15 | x | x
CCOc1ccccc1N(C(=O)c1snc(C(N)=O)c1N)C(C(=O)NCc1ccccc1)c1ccc(O)cc1 (stereo unspecified) | 3 | 2 | -29 | i | -1 | 2 | x | x
COc1ccc(O)c(/C=N/NC(=S)Nc2cccc(S(=O)(=O)N(C)C)c2)c1 | 2 | 13 | 24* | i | -3 | 38 | 11 | 12*
Oc1ccccc1N=Nc1ccccc1O | 4 | 17 | 36* | i | -10 | 27 | 36* | 5 | BODIPY interf DR=>122
Cc1c2ccccc2nc2ccccc12 | -5 | 10 | -3 | i | -4 | 4 | x | x
Cc1ccc(S(=O)(=O)N2CCOCC2)cc1C(=O)Nc1nc(-c2cccnc2)cs1 | 5 | 1 | 2 | i | -28 | 10 | x | x
CC(C)(C)C(=O)NC(=S)Nc1sc2c(c1C#N)CCCCC2 | -7 | -7 | 22* | i | -9 | -19 | 17 | 4
CN=c1scc(-c2ccccc2F)n1/N=C/c1ccc[nH]1 | 8 | 3 | 35* | x | 33 | -20 | 29* | 3 | BODIPY interf DR=>122
C=CCn1c(O)c(N=Nc2ccccc2O)c2ccccc21 | -12 | 17 | 4 | i | 1 | -10 | x | x
O=C(NC(=S)NNC(=O)c1ccccc1O)c1cccs1 | 9 | 5 | 30* | i | -3 | 8 | 30* | -3 | BODIPY interf DR=>122
Cc1nc2ccccn2c1C(=O)N=Nc1c(O)n(CCC(C)C)c2ccccc12 | -4 | 1 | 22* | x | -8 | -6 | -5 | -10
COc1ccc(-c2nc(SCC(=O)N(CC(C)C)c3c(N)n(Cc4ccccc4)c(=O)[nH]c3=O)n[nH]2)cc1 | 1 | 6 | -1 | i | -17 | -16 | x | x
COc1ccc(OC)c(/C=C2\SC(=S)N(NS(=O)(=O)c3ccc(C)cc3)C2=O)c1 | 0 | 18 | -32 | i | -11 | 2 | x | x
COCCCNCc1cc(C)n(-c2cc(S(=O)(=O)N3CCOCC3)ccc2N2CCCC2)c1C | -10 | 2 | 13 | i | 9 | 7 | x | x
COc1cccc(/C=N/n2c(-c3cc(C)[nH]n3)n[nH]c2=S)c1 | -1 | 0 | 19* | i | 7 | 0 | 23* | 1
SMILES | ABHD5 PLIN5 PPI | DAGLB inhibitor | sPLA2-III inh | Myeloid diff 2 | Rtt109 HAT inh | Cardio protect | hGIII sPLA2 conf | BODIPY interf | others
Cn1c(SCC(=O)Nc2cc([N+](=O)[O-])ccc2F)nnc1C(F)(F)F | -5 | -1 | 1 | i | 1 | -11 | x | x
CCCCSc1nc2c(c(=O)[nH]1)CCC2 | 1 | 3 | 20* | i | -7 | 14 | 0 | -3
O=c1c2ccccc2cnn1Cc1n[nH]c(=S)n1C1CC2CCC1C2 (stereo unspecified) | -1 | 3 | 26* | i | -9 | -7 | 21* | 0
Cc1ccc(C)c(NC(=S)NNC(=O)c2csc(C)c2C)c1 | -5 | 0 | 21* | i | 6 | 0 | 38* | 1 | BODIPY interf DR=>122
CN(C)c1ccc(NC(=O)Nc2ccc3c(c2)nnn3C)cc1 | 3 | 1 | 19* | i | -4 | 3 | 7 | -4
CCOC(=O)c1sc(=S)n(C)c1NC(=O)c1ccccc1C | -5 | 0 | 24* | i | -1 | 3 | 5 | -6
O=c1c(-c2n[nH]c(=S)n2-c2ccccc2)cccn1Cc1cccc(Cl)c1 | 0 | -6 | 22* | i | 4 | 10 | 22* | -1
COc1cc2c(C#N)c(N3CCCCC3)nc(N)c2c(N)n1 | -14 | -5 | 3 | i | -1 | -3 | x | x
CCOC(=O)c1cc(-c2ccco2)nc2c1c(C)nn2-c1cccc(Cl)c1 | 2 | 5 | 4 | i | -2 | -3 | x | x
CC(C)CC(N)c1csc(Nc2ccc(C(=O)N(C)Cc3ccccc3)cn2)n1 (stereo unspecified) | 4 | x | 21* | i | x | 0 | 0 | -28
CCN(C(=O)c1cc2c(=O)n3ccccc3nc2s1)C1CCCCC1 | -2 | -3 | -1 | i | -22 | 4 | x | x
Cc1nnc(NC(=O)c2cccc(Br)c2)s1 | -2 | 2 | -2 | i | -1 | -1 | x | x
Oc1cccc(NC(=S)Nc2ccc(SC(F)F)cc2)c1 | -12 | 3 | 35* | i | 1 | -17 | 2 | 5
COc1ccc(CC(=O)Nc2ccc(NC(=O)c3ccc(Br)cc3)cc2)cc1OC | -4 | 0 | -4 | i | 0 | -4 | x | x
S=c1[nH]nc(COc2ccc(Cl)cc2)n1-c1ccccc1 | -10 | -2 | 21* | i | -1 | 1 | 34* | 4 | BODIPY interf DR=>122
O=c1ccc(N=Nc2ccccc2)ccc1O | 5 | 26 | 11 | i | 21 | 47 | x | x
CCCn1c(SCC(=O)NCc2ccccc2Cl)n[nH]c1=O | -9 | 1 | 8 | i | -15 | -2 | x | x
COc1ccc(O)c(/C=N/NC(=S)Nc2cccnc2)c1 | 1 | 1 | 20* | i | x | 3 | 27* | 5
CCCCN1C=C(C(=O)OCC)C(=O)CC1 | 1 | -1 | 2 | i | 1 | 9 | x | x
